Gli-Sufu antag = Gli-Sufu pathway antagonists, primary screen, luciferase luminescence, Sufu-KO-LIGHT cells, uHTS; 340,000 compounds, 0.74% hits; inhibition, % at 5 µM; Sufu-KO-LIGHT fibroblasts, Gli luciferase reporter luminescence;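 active = inhibition above about 55%, limit read from the data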;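 also: 0% = DMSO-treated cells and 100% = wells with medium but no cells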
CSC inhib = cancer stem cell viability inhibitors, primary screen, luminescence; cancer stem cell-like cells viability; inhibition, % at 7.5 µM; 300,000 compounds, 1.1% hits; AID 2717, 2010; in the data active = inhibition above about 75%; inconclusive = no clear call, values can overlap the other calls; tested in HMLE shEcad cells
aSyn 5UTR inh = MLPCN primary screen, SNCA 5' untranslated region | 300,000 compounds, 0.82% hits | alpha-synuclein 5'UTR reporter, inhibitor activity | inhibition, % (tested at 7.5 µM); in the data active = inhibition above about 60%; inconclusive = no clear call, values can overlap the other calls;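 also: H4 neuroglioblastoma cells stably carrying SNCA 5'UTR luciferase fusion; 0% = DMSO wells and 100% = positive control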
Jurkat NFkB inh = inhibitors of induced NF-kB luciferase reporter, primary screen, TCR NF-kB activation inhibitor project, cell-based, luminescence, uHTS; 330,000 compounds, 0.53% hits; inhibition, % at 4 µM; Jurkat, PMA/ionomycin-induced NF-kB luciferase reporter; in the data active = inhibition above about 50%
Mdm2-MdmX inh = inhibitors of human Mdm2-MdmX association, primary screen, cell-based, luminescence, split luciferase, SaOS-2, uHTS. Protein Mdm4 (Homo sapiens) + E3 ubiquitin-protein ligase Mdm2 (Homo sapiens), …. SaOS-2 split-luciferase Mdm2/MdmX complementation. inhibition, % at 8 µM. 330,000 compounds, 3% hits;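 active = inhibition of at least 50% at 8 µM in the primary screen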
697 NFkB inh = inhibitors of PMA/ionomycin-induced NF-kB reporter, 697 cells, primary screen, B-cell NF-kB inhibitor project, cell-based, luminescence, uHTS | 697 B-cell NF-kB luciferase reporter, 16 h | inhibition, % at 4 µM | 330,000 compounds, 0.33% hits | AID 435022, 2010; in the data active = inhibition above about 35%
* hit, by the source's call; ? = inconclusive; · = no result given. A selection: hits, their analogues and other compounds. The true share with any hit is near 4.5%.

SMILES | Gli-Sufu antag | CSC inhib | aSyn 5UTR inh | Jurkat NFkB inh | Mdm2-MdmX inh | 697 NFkB inh
CC1(C)CC(=O)c2c(nc(SCC(=O)Nc3nsc(-c4ccccc4)n3)c(C#N)c2-c2ccccc2)C1 | -6.8 | 31.8 | 74.1* | -31.0 | 19.7 | -56.7
COc1ccc(NC(=O)N2CCCC(c3nc(-c4ccc(C(C)C)cc4)no3)C2)cc1 (stereo not drawn) | 32.0 | 95.9* | -163.5 | -54.1 | -118.8 | -78.8
O=C(O)Cc1sc(N/N=C\c2ccccc2)nc1-c1ccccc1 | -5.2 | 1.1 | -255.9 | -72.6 | -55.4 | -78.9
COc1ccccc1/C=C1\SC(=S)N(CCC(=O)Nc2ccc(C(=O)O)c(O)c2)C1=O | 7.5 | 3.5 | 2.9 | 2.0 | -21.7 | 16.8
COC(=O)c1c(-c2ccc(OC)cc2)oc2ccc(-c3cc(OC)c(OC)c(OC)c3)cc12 | 8.3 | 100.3* | 2.7 | 6.8 | 18.2 | -6.7
CCC(=O)N1CCN(c2ccc(NC(=O)c3ccc([N+](=O)[O-])o3)cc2Cl)CC1 | 28.2 | · | 77.4* | · | · | ·
O=C(Cc1cccc(NC(=O)C2CCN(S(=O)(=O)c3cccc([N+](=O)[O-])c3)CC2)c1)Nc1cccc(C(=O)N2CCCCC2)c1 | -3.1 | · | · | · | · | ·
CCN(CC)c1ccc2cc(S(=O)(=O)c3ccc(C)cc3)c(=O)oc2c1 | 16.8 | 98.5* | -21.2 | -0.7 | 18.9 | -26.2
COC(=O)c1cc(NC(=O)c2cc(-c3ccccc3Cl)oc2C(F)(F)F)ccc1N1CCOCC1 | 3.6 | 89.5* | 4.1 | -5.1 | 36.4 | 3.7
CCOc1ccccc1NC(=O)NNC(=O)COc1cccc(C)c1C | 8.7 | -2.3 | 32.3 | 2.5 | 15.8 | -13.4
O=C(Nc1cccc(Cl)c1)Nc1sccc1-c1nc2ccccc2s1 | -7.6 | 76.0* | -9.2 | -13.0 | -33.5 | -17.5
COc1ccc(-c2cc(=O)oc3c(C)c(OC(C)C(C)=O)ccc23)cc1 (stereo not drawn) | 3.3 | 6.5 | 17.0 | -0.7 | 25.1 | -14.8
O=C(CCNS(=O)(=O)c1ccccc1)N1CCN(c2ccccc2F)CC1 | -3.9 | 13.4 | 4.7 | -9.3 | 14.2 | 24.4
COc1ccc(CCC(C)NCC2CCCCC2)cc1 (stereo not drawn) | 18.3 | 92.6* | -11.3 | 5.4 | -34.4 | -6.1
Cc1nc2cc(CC(=O)O)ccc2o1 | 2.9 | -12.1 | 4.2 | -8.1 | 9.0 | 17.8
O=C(CCCN1C(=O)/C(=C/c2ccccc2Cl)SC1=S)NNC(=O)c1cccnc1 | -17.1 | 0.2 | 20.2 | -34.9 | -3.6 | 2.4
O=C(N/N=C/c1ccc2c(c1)OCO2)c1ccc(COCC(F)(F)C(F)F)cc1 | -2.9 | 82.6* | 16.6 | 5.6 | 11.1 | -3.2
CC(=O)N1CCc2cc(S(=O)(=O)NCCC(=O)NC3CCCc4ccccc43)ccc21 (stereo not drawn) | 9.1 | -17.7 | 11.0 | -7.2 | -4.9 | -5.7
CCNC(=O)CC1C(=O)N(c2ccccc2)C(=O)N1CCOC (stereo not drawn) | -5.0 | -13.5 | 1.0 | -5.7 | 17.0 | -2.1
Cc1ccc(C2=NNC(=O)C(P(=O)(c3ccccc3)c3ccccc3)C2)cc1 (stereo not drawn) | 6.8 | -6.3 | -9.3 | -0.1 | 1.3 | 3.5
CCN1C(=O)C(CC(=O)Nc2ccc(F)cc2)N(CCCN2CCN(c3ccc(F)cc3)CC2)C1=S (stereo not drawn) | 26.3 | 105.2* | 16.5 | 9.6 | 25.0 | 11.4
CCCc1cc(C(=O)Cc2ccc(F)cc2)c(O)cc1O | -0.5 | 81.9* | -0.4 | -2.2 | 35.8 | 11.1
N#CC1=C(SCC(=O)c2ccc(Cl)cc2)NC2=C(C(=O)CCC2)C1c1ccco1 (stereo not drawn) | -5.4 | 92.8* | -173.1 | 46.5 | 40.2 | -54.5
CN(C(=O)c1ccc(NC(=O)Cc2cccc([N+](=O)[O-])c2)cc1)C1CCCC1 | 3.7 | -13.6 | · | -9.6 | 14.8 | -7.0
CCOC(=O)c1c(C)nn(-c2ccc(NC(=O)/C=C/C(=O)O)cc2)c1C | 8.1 | -18.5 | 92.4* | -2.8 | -12.8 | 33.2
SMILES | Gli-Sufu antag | CSC inhib | aSyn 5UTR inh | Jurkat NFkB inh | Mdm2-MdmX inh | 697 NFkB inh
COc1ccc2cc(CO)c3cc(OC)c(OC)cc3c2c1 | -6.3 | 5.5 | · | -10.4 | 41.8 | 16.2
COc1ccc(S(=O)(=O)NNC(=O)Nc2ccc(C)cc2C)c(OC)c1 | -1.9 | -5.3 | -0.5 | -6.6 | -4.8 | -23.6
COc1ccc(-c2cnnn2-c2ccc(NC(=O)c3ccc(S(=O)(=O)N4CCCCC4)cc3)cc2)cc1 | 12.6 | 0.9 | 20.9 | 15.6 | 24.8 | -11.2
O=C(Nc1ccc(F)cc1Cl)C1=COCCO1 | -8.6 | -4.6 | -35.9 | -9.6 | 3.8 | -3.0
O=C(CSc1nc2c(sc3ccccc32)c(=O)n1CCCN1CCCC1)NCC1CCCO1 (stereo not drawn) | 18.2 | -3.4 | -20.6 | -11.3 | 5.5 | -33.0
Cc1cccc(NC(=O)COc2ccc(-c3nn(C)c(=O)c4ccccc34)cc2)c1 | -7.9 | 2.7 | 17.3 | 8.5 | 36.2 | 10.3
O=C1C(Cl)=C(Nc2ccc3cn[nH]c3c2)C(=O)c2ccccc21 | -21.2 | 108.6* | 100.2* | · | · | ·
COc1ccc(C(CNC(=O)Cc2ccc(-c3ccccc3)cc2)N(C)C)cc1 (stereo not drawn) | 28.1 | 11.2 | -11.7 | 7.4 | 13.9 | -5.5
Cc1c(N=Nc2c(-c3ccc([N+](=O)[O-])cc3)[nH]n(C(N)=S)c2=O)cccc1[N+](=O)[O-] | 68.4* | · | · | · | · | ·
CCOc1cc(S(=O)(=O)Nc2ccc(CC)cc2)ccc1Cl | 10.7 | 123.1* | 21.8 | 1.6 | -7.1 | -6.0
Brc1ccc(C2C3=C(Nc4ncnn42)c2ccccc2OC3c2ccncc2)cc1 (stereo not drawn) | 8.9 | 28.4 | 70.5* | -0.6 | 29.0 | -20.2
CCOc1cc(N2CCOCC2)c(OCC)cc1NC(=O)CN1CCC(Cc2ccccc2)CC1 | 22.9 | 84.3* | -4.3 | 3.0 | 13.1 | -30.2
Oc1c(C(Nc2cccc(C(F)(F)F)c2)c2cccnc2)ccc2cccnc12 (stereo not drawn) | 22.6 | 32.8 | -26.6 | -6.7 | 21.0 | -33.8
CCOC(=O)C1CCN(C(=O)CSc2cc(=O)n(CC)c3ccccc23)CC1 | 12.7 | · | -17.7 | -12.8 | 30.8 | 15.8
Cc1cc(C(=O)NNc2ccc(Cl)cc2)no1 | 0.0 | 117.4* | -15.6 | 32.3 | 5.8 | 18.8
Cc1ccc(C(=O)/C=C/Nc2cccc(O)c2)cc1 | -49.3 | 5.2 | -193.6 | -69.5 | -124.7 | -109.4
Cc1ccc(S(=O)(=O)CCC(=O)OC(C)C(=O)c2c(C)[nH]c3ccccc23)cc1 (stereo not drawn) | 4.4 | -12.2 | 16.9 | -7.7 | 18.0 | 24.9
N#C/C(=C\c1cn(Cc2ccccc2)c2ccccc12)C(=O)NCc1ccco1 | 2.3 | 31.8 | 67.8* | -3.7 | 3.8 | -4.2
CC(=O)N(Cc1ccc(F)cc1)C1=C(NCc2ccccc2)C(=O)c2ccccc2C1=O | 91.5* | · | 91.7* | · | · | ·

Assay outcomes: PubChem BioAssay, several laboratories
